The record followed here is PubChem BioAssay AID2013 (Sanford-Burnham Center for Chemical Genomics, 2009).

Out of some 290,000 compounds screened, about 370 (0.13%) were called active.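 Rule for the calls: active = spots per cell inhibited over 60%, with over 100 cells counted and total cytoplasm intensity under 500,000; inconclusive = wells with under 100 cells, flagged as likely toxic; inactive = the rest.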 The entries come from a sample that favours actives as a whole. Entries with a potency or affinity are not part of this list.

Chain of G-protein coupled receptor 55 (Homo sapiens) (Q9Y2T6 whole entry, looked up): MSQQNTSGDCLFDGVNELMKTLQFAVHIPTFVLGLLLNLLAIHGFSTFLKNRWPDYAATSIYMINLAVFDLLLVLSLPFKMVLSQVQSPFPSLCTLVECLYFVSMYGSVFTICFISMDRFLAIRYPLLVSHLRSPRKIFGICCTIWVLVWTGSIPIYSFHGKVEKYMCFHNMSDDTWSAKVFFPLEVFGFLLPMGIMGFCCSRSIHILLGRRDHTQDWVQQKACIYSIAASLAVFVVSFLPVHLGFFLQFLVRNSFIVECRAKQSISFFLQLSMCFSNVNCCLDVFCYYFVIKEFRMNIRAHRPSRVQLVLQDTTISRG

This experiment has as its target G-protein coupled receptor 55 (Homo sapiens) (UniProt Q9Y2T6). Briefly: inhibition of LPI-stimulated GPR55 beta-arrestin translocation – imaging, U2OS, beta-arrestin-GFP, LPI agonist, primary screen (AID 2013).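 Note: U2OS cells stably carrying GPR55 and arrestin-GFP stimulated by 5 µM LPI near EC80; imaged beta-arrestin-GFP aggregate spots per cell after agonist stimulation; plate controls were LPI-stimulated DMSO wells for no effect and DMSO wells without LPI for full effect.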 To be noted: LPI antagonism, at 10 µM, hits give high values.
On to `c1ccc(-c2noc(CSc3nnc(Cc4cccs4)n3-c3ccccc3)n2)cc1`, for which the inhibition is 0.4% (inactive).
To `Cc1ccc(C)c(N2CCN(C(=O)Cn3ncc4c([nH]c5ccc(C)cc54)c3=O)CC2)c1` belongs 0.4% (inactive); to `Cc1cc(C)n2nc(-c3ccccc3)c(-c3ccccc3)c2n1`, 7.9% (inactive).
The value for `COCCCn1c(=S)[nH]c2sc3c(c2c1=O)CCCS3` was -0.4% (inactive); that for `CCOC(=O)c1c(NC(=O)C2=C(C)NC(=S)NC2c2ccccc2C(F)(F)F)sc(C)c1C` (configuration not stated) was 5.6% (inactive); that for `O=C(NC1CCCN(c2ccc(C(F)(F)F)cn2)C1)c1cc(Cl)ccc1F` (configuration not stated) was 9.1% (inactive).
To `Cc1ccc(N/N=C(\C#N)C(=N)N2CCCCC2)cc1` belongs 2.6% (inactive); to `CC(=O)NC1=NC(=O)/C(=C/c2cc(C)n(-c3cccc(C(=O)O)c3)c2C)S1`, -3.4% (inactive); to `CN(C)CCCN(C(=O)CCc1ccccc1)c1nc2ccc(Cl)cc2s1`, 75.6% (active).
Regarding `Cc1ccc(NC(=O)CN(C)C(=O)CCOc2cccc(C)c2)cc1`, the inhibition was 7.3% (inactive).
For `CCCCNC(=O)C(Sc1ccccc1)c1ccccc1` (configuration not stated), the inhibition was -9.3% (inactive).
`CCN1C(=O)C(O)(CC(=O)c2ccccn2)c2ccccc21` (configuration not stated): the inhibition is 12% (inactive).
To `CCOc1ccccc1CNS(=O)(=O)c1ccc(-c2cnc(C3CC3)o2)cc1` belongs 99.5% (inactive); to `COc1ccccc1CNC(=O)C1CCN(S(=O)(=O)c2ccc(-n3cnnn3)cc2)CC1`, 1% (inactive); to `COc1ccc(C2c3c(ncn(Cc4ccco4)c3=N)Oc3ccc4ccccc4c32)cc1` (configuration not stated), 27.8% (inactive).
With `CC(C)NC(=O)C(=O)c1cn(C)c2ccccc12`, the inhibition is -10.8% (inactive).
The value for `CCc1ccccc1N(C)C(=O)CCc1nc(-c2ccc(C)cc2)no1` was -8.4% (inactive); that for `CCN(C(=O)CSc1nc(-c2ccccc2)c(-c2ccccc2)[nH]1)C1CCS(=O)(=O)C1` (configuration not stated) was 15.5% (inactive); that for `O=C(O)Cn1ncn(-c2ccc(OC(F)(F)F)cc2)c1=O` was 4.9% (inactive).
Consider `COc1ccc(Cc2nnc(-c3ccccc3)o2)cc1`, for which the inhibition is -5.3% (inactive).
In the case of `COC(=O)c1cc2n3ccccc3c(C)c(-c3ccccc3)c-2c1C(=O)OC`, the inhibition is 6.5% (inactive).
For the molecule `Cc1ccccc1N=Nc1c(C)[nH]n(C(N)=S)c1=O`, the inhibition was 93.2% (active).
In the case of `CCc1nc(C)cn1S(=O)(=O)c1ccc(Cl)c(Cl)c1Cl`, the inhibition is 18.7% (inactive).
Take `CCOC(=O)c1c(NC(=O)c2ccc(Cl)s2)sc(C)c1C`: the inhibition is 1.6% (inactive).
The value for `CCCCn1c(N)c(N(CC(C)C)C(=O)C2CCN(C(=O)c3ccc(F)cc3)CC2)c(=O)[nH]c1=O` was -8.6% (inactive).
The value for `O=C(Nc1ccc(F)cc1)NC1(C(=O)NCc2ccco2)CCCCC1` was 5.6% (inactive).
The value for `Cc1csc(NC(=O)CCC(=O)N(CC(=O)NC2CCCCC2)c2ccccc2)n1` was 7.7% (inactive).

As a reminder, the inhibition is the change of the read-out against control, counted positive when it falls.
